CYP2C9 activ: human CYP2C9 activators, primary screen, biochemical, luminescence | recombinant CYP2C9, luciferin-H conversion; hits give high values; factor 1 = untreated enzyme, 0 = blocked | 1.4% of 96,000 active | Cytochrome P450 2C9 (Homo sapiens), P11712 | AID 1024, 2008 | activation factor at 5 µM;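 active = activation factor of 2 or more for CYP2C9 at a 5 µM dose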
hDAT+cocaine: changed hDAT dopamine uptake under cocaine IC80, either direction, primary screen, cocaine antagonist project, cell-based, LLC-PK1 hDAT, [14C]-dopamine uptake, MLSMR; AID 449768, 2010; LLC-PK1 hDAT cells, [14C]-dopamine uptake with cocaine IC80; actives deviate in either direction; 1.3% of 110,000 active; B-score at 10 µM;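 active = Z score or B-score, a plate-position-corrected score, falls beyond the plate's 99.7% confidence bounds, in either direction; inactive = both scores lie inside the 99.7% bounds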
Target sequence (Q01959 whole entry, looked up): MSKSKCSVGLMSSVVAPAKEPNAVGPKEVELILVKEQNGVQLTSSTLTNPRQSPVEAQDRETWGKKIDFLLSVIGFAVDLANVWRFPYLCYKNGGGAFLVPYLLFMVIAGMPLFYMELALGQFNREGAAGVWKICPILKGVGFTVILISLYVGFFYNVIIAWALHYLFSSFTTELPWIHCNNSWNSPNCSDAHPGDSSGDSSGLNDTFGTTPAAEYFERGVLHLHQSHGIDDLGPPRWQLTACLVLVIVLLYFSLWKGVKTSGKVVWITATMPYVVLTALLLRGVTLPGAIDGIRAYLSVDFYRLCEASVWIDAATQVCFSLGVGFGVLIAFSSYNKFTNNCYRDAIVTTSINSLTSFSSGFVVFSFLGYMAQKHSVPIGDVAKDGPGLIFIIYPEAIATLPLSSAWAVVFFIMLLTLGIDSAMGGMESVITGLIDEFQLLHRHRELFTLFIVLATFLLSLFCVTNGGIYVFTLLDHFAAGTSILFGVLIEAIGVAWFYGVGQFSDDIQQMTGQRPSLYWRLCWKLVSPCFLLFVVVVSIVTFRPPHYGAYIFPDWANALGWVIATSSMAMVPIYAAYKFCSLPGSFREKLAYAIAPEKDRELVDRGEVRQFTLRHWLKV
D1 mod: D1 CRE-luciferase signal change, two-sided – cell-based, HEK293 D1, dopamine EC30, D1 allosteric modulator project, primary screen | 5.9% of 58,000 active | B-score at 10 µM | D(1A) dopamine receptor (Homo sapiens), P21728 | AID 641, 2007 | dopamine EC30 potentiation; actives deviate in either direction;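 active = luminescence count or its row- and column-corrected plate score outside the 99.7% band of the plate's sample wells, on either side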
CYP2C19 act: human CYP2C19 activators, primary screen, biochemical, luminescence. recombinant CYP2C19, luciferin-H EGE luminescence; hits give high values; 0 = fully inhibited enzyme, 1 = untreated enzyme. activation factor at 5 µM. 96,000 tested, under 10 active. AID 1025, 2008;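 active = activation factor of at least 2 at 5 µM in the primary screen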
CYP2C19 inh: blockers of cytochrome P450 2C19 activity – biochemical, luminescence, ADME assay, primary screen. P33261. CYP2C19 Supersomes, luciferin-H EGE luminescence, 30 min. inhibition, % at 5 µM. 21% of 96,000 active. AID 778, 2007;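 active = CYP2C19 inhibition above a set limit at 5 µM in the primary screen, cut at about 50% in these data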
CYP2C9 inh: blockers of cytochrome P450 2C9 activity – biochemical, luminescence, ADME assay, primary screen; AID 777, 2007; 20% of 96,000 active; inhibition, % at 5 µM; P11712; CYP2C9 Supersomes, luciferin-H conversion;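 active = blocking of liver enzyme CYP2C9 beyond about 50% at 5 µM, limit read from the data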
Large screens that a line does not name were inactive. Most compounds without a hit are left out; they make up all but 28% or so of the library.

O=C(N/N=C\c1ccc(COc2ccc([N+](=O)[O-])cc2)o1)c1ccc(Cl)cc1	none (no result: D1 mod)
O=C(COc1nncc2ccccc12)NCCC1=CCCCC1	none
O=C(Cc1c(F)cccc1Cl)Nc1cccnc1	none
O=C(c1ccccc1)N1CCC(c2nc3c(nnn3Cc3ccco3)c(=O)[nH]2)CC1	CYP2C9 inh 53 (no result: D1 mod)
COc1ccccc1Oc1ccc2c(c1)C(=O)N(c1ccc(Br)c3cccnc13)C2=O	none (no result: D1 mod)
CN(C)C(CN1C(=O)C2CC=CCC2C1=O)c1cn(C)c2ccccc12 (stereo not drawn)	none
O=C(CN(C(=O)Cn1nnc(-c2cccs2)n1)c1cnc2ccccc2c1)NCC1CCCO1 (stereo not drawn)	CYP2C9 inh 75 (no result: D1 mod)
CCOC(=O)c1cnc2c(C)c(-c3ccccc3)[nH]n2c1=O	none (no result: D1 mod)
CC(C)Oc1ccc(/C=N/NC(=O)C(CSCc2ccccc2)NC(=O)c2ccc([N+](=O)[O-])cc2)cc1 (stereo not drawn)	hDAT+cocaine -6 (no result: CYP2C9 activ, D1 mod, CYP2C19 act, CYP2C19 inh, CYP2C9 inh)
CC1Cc2nc(SCC(=O)N3CCN(c4ccccc4)CC3)n(C)c(=O)c2S1 (stereo not drawn)	CYP2C19 inh 67, CYP2C9 inh 71 (no result: D1 mod)
O=C1CCCc2c1cc(C(=O)NCc1ccco1)c(=O)n2-c1ccc(Cl)cc1	CYP2C19 inh 84
CC(NC(=O)c1cccs1)C(c1cccs1)N1CCN(Cc2ccccc2)CC1 (stereo not drawn)	D1 mod -2.1 (no result: CYP2C9 activ, CYP2C19 act, CYP2C19 inh, CYP2C9 inh)
Cc1ccc(C(=O)O)cc1S(=O)(=O)N1CCCC1	none (no result: D1 mod)
COCC(=O)N(Cc1nc2ccccc2c(=O)[nH]1)Cc1cccs1	CYP2C9 inh 52.2
COc1ccc(C2NC(=O)N(CCCC(=O)O)C(C)=C2C(=O)OCc2ccccc2)cc1 (stereo not drawn)	none (no result: CYP2C9 activ, D1 mod, CYP2C19 act, CYP2C19 inh, CYP2C9 inh)
Cc1ccc(C(=O)c2ccc(C(F)(F)F)cc2)cc1	none (no result: D1 mod)
CCCc1cc(C(=O)NCc2ccc(OC)cc2)no1	CYP2C19 inh 65
Cc1ccc(C)c(N2CCN(c3cc(C)nc4nnnn34)CC2)c1	none (no result: CYP2C9 activ, hDAT+cocaine, CYP2C19 act, CYP2C19 inh, CYP2C9 inh)
CCOC(=O)C1=C(CS(=O)(=O)c2ccccc2)NC(=O)NC1c1ccccc1 (stereo not drawn)	none
COc1ccc(C2C(C(C)=O)=C(O)C(=O)N2CCc2ccccc2)c(OC)c1 (stereo not drawn)	none
CC(NC(=O)Cn1nc(-c2ccccc2)c2ccccc2c1=O)c1ccccc1 (stereo not drawn)	CYP2C19 inh 88.6 (no result: D1 mod)
O=C(CCSc1ccccc1)Nc1nccs1	CYP2C19 inh 62.5 (no result: D1 mod)
O=C(C1=C[C@@H](C2CCCCC2)C[C@@H](OCc2ccc(CO)cc2)O1)N1CCN(Cc2ccccc2)CC1	none (no result: CYP2C9 activ, D1 mod, CYP2C19 act, CYP2C19 inh, CYP2C9 inh)
Cc1cccc(N2C(=O)CC(Sc3nc(-c4ccccc4)c4cc(Cl)ccc4n3)C2=O)c1 (stereo not drawn)	CYP2C9 inh 58.3 (no result: D1 mod)
CCOC(=O)C1CCCN(Cc2c(F)cccc2Cl)C1 (stereo not drawn)	CYP2C19 inh 62
CS(=O)(=O)N1CCN(c2c(Cl)cccc2[N+](=O)[O-])CC1	none (no result: D1 mod)
COC(=O)C(C#N)c1nc2ccccc2nc1N1CCN(Cc2ccc3c(c2)OCO3)CC1 (stereo not drawn)	CYP2C19 inh 50.3
CCc1nnc(NC(=O)CSc2nnc3c4ccccc4n(C)c3n2)s1	CYP2C9 inh 57.9
c1ccc(-c2nc3c4ccccc4nc(N4CCN(c5ccccn5)CC4)n3n2)cc1	none (no result: CYP2C9 activ, hDAT+cocaine, CYP2C19 act, CYP2C19 inh, CYP2C9 inh)
CC(C)CC(CO)N1CCN(C(=O)c2ccc(Cl)cc2)CCC1=O (stereo not drawn)	none (no result: CYP2C9 activ, D1 mod, CYP2C19 act, CYP2C19 inh, CYP2C9 inh)
CCOC(=O)N1CCN(CC(=O)Nc2c(C(=O)OC)[nH]c3ccccc23)CC1	none
Cc1ccc(S(=O)(=O)Nc2cc(C(=O)O)ccc2N2CCCCC2)cc1	none
COC(=O)c1cc2ccsc2n1Cc1nc(-c2ccc(OC)cc2)oc1C	CYP2C9 inh 59.4
CCN(CC)S(=O)(=O)c1ccc(NC(=O)COC(=O)c2ccc(Br)o2)cc1	CYP2C9 inh 67 (no result: D1 mod)
Cc1[nH]n(-c2ccccc2)c(=O)c1/C=N/Nc1nncc(-c2ccccc2)n1	CYP2C19 inh 59.3, CYP2C9 inh 82.0 (no result: D1 mod)
CN(C1CCCCC1)S(=O)(=O)c1ccccc1	none
COCCCNC(=O)c1c(-c2ccccc2)noc1C	none
O=C1c2ccccc2NC2(CCCCC2)N1c1ccc(O)cc1	CYP2C9 inh 55.8
C#CCOc1c(Br)cc(/C=N/O)cc1OCC	CYP2C9 inh 72 (no result: D1 mod)
CC(=O)N1CCN(S(=O)(=O)c2ccc(C)cc2)C1C(C)C (stereo not drawn)	CYP2C19 inh 69
CSc1nnc(-c2sc3cc(Cl)ccc3c2Cl)n1C	CYP2C19 inh 52
Cc1cc(C)cc(NS(=O)(=O)c2ccc3oc(=O)ccc3c2)c1	CYP2C19 inh 100.3, CYP2C9 inh 62.2 (no result: D1 mod)
COc1cccc(-c2nnc(SCC(=O)N3CCOCC3)o2)c1	none
COc1ccc(S(=O)(=O)N2CCN(C(=O)c3c(-c4ccccc4)noc3C)CC2)cc1	none (no result: D1 mod)
Cc1cc(C(=O)CSCc2nnc3n(CCC(C)C)c(=O)c4ccccc4n23)c(C)n1C	none (no result: CYP2C9 activ, hDAT+cocaine, CYP2C19 act, CYP2C19 inh, CYP2C9 inh)
CCOC(=O)c1cc(C#N)c(Oc2ccccc2)nc1-c1ccccc1	none (no result: D1 mod)
O=C(NCc1ccccc1Cl)c1cnn2cccnc12	none
Cc1cccc(N2CCN(C(=O)c3ccncc3)CC2)c1C	CYP2C19 inh 99.9, CYP2C9 inh 86.0
COc1cccc(-c2cc(C(=O)NCCN3CCOCC3)no2)c1	none
CC(=O)c1cccc(NC(=O)Nc2ccc3c(c2)N(C)C(=O)CS3)c1	CYP2C19 inh 67.9, CYP2C9 inh 59.4 (no result: D1 mod)
CC1CCc2c(sc3ncnc(SCC(=O)c4ccccc4)c23)C1 (stereo not drawn)	none (no result: CYP2C9 activ, D1 mod, CYP2C19 act, CYP2C19 inh, CYP2C9 inh)
C/C(=N\S(=O)(=O)c1ccc(C)cc1)N1CCN(S(=O)(=O)c2ccccc2)C1C(C)C (stereo not drawn)	CYP2C9 activ 2.4, CYP2C19 inh 78 (no result: D1 mod)
COc1ccc(Cl)cc1N1C(=O)C2CCCN2C1c1sccc1C (stereo not drawn)	D1 mod -2.4
CCCCN(CCCC)C(=S)N/N=C/c1c(C)[nH]n(-c2ccccc2)c1=O	none (no result: D1 mod)
COC(=O)C1=CN(CC2CCCO2)C=C(C(=O)OC)C1c1ccccc1C(F)(F)F (stereo not drawn)	none (no result: D1 mod)
Cc1ccc2c(c1)NCCO2	none
CC(C)c1cn(C2OC(COC(=O)c3ccccc3)C(OC(=O)c3ccccc3)C2OC(=O)c2ccccc2)c(=O)[nH]c1=O (stereo not drawn)	none (no result: CYP2C9 activ, D1 mod, CYP2C19 act, CYP2C19 inh, CYP2C9 inh)
C#CCOCCOCCOCCNc1nc(N2CCN(C(=O)[C@H]([C@@H](C)CC)n3cc([C@@H](N)CO)nn3)CC2)nc(N2CCN(C(=O)[C@H](CCCCN)n3cc([C@@H](N)CC(C)C)nn3)CC2)n1	none (no result: CYP2C9 activ, D1 mod, CYP2C19 act, CYP2C19 inh, CYP2C9 inh)
CC(=O)N(CN1C(=O)c2ccccc2C1=O)c1cccc(C)c1	CYP2C19 inh 97
NC(=O)c1cccc(S(=O)(=O)N2CC(c3ccccc3)CC2=O)c1 (stereo not drawn)	CYP2C9 activ 2.2, CYP2C19 inh 56 (no result: D1 mod)
C=CCSc1nnc(-c2cc3c(C(F)(F)F)nn(C)c3s2)n1C	hDAT+cocaine -8.8 (no result: D1 mod)
CC(C)c1cc(C(C)C)c(S(=O)(=O)N2c3ccccc3[C@]3(Br)C[C@H]4C(=O)N[C@@H](Cc5ccccc5)C(=O)N4[C@H]23)c(C(C)C)c1	none (no result: CYP2C9 activ, D1 mod, CYP2C19 act, CYP2C19 inh, CYP2C9 inh)
CCc1nc(SCC(=O)N2CCN(C(=O)c3ccco3)CC2)c2c3c(sc2n1)CCCC3	CYP2C9 inh 59
CCCCOCCCNC(=O)c1c(-c2ccccc2)noc1C	CYP2C19 inh 68

Bioassay records from PubChem BioAssay.
